Compounds without any hit were thinned out: in the full panel of roughly 79,000, 15% have a hit. The source made the active and inactive calls. No stated cut-off is given here; in the data, active means growth inhibition above about 70%; inactive means the rest.
Tests used:
[1] = NCI Yeast Anticancer Drug Screen. Data for the rad52 strain (AID 147);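 further: 0% = growth of vehicle-treated control cultures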; settings: S. cerevisiae rad52 mutant growth inhibition, hits give high values
Summary of the method: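 Read-out: growth inhibition versus vehicle-treated controls. Cells were a DNA repair-deficient yeast strain treated with compounds.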

[2] = NCI Yeast Anticancer Drug Screen. Data for the wt1 strain (AID 149);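 further: 0% = growth of vehicle-treated wt1 cultures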; settings: S. cerevisiae wt1 strain (SPY 50644) growth inhibition, hits give high values
Summary of the method: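 Readout: yeast growth inhibition, normalised to vehicle controls, in the wt1 strain exposed to test compounds.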

[3] = NCI Yeast Anticancer Drug Screen. Data for the rad50EPP+ strain (AID 151);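 further: 0% = growth of vehicle-treated control cultures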; settings: S. cerevisiae rad50 mutant strain, hits give high values
Summary of the method: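 Growth inhibition read against vehicle controls in rad50EPP+ yeast, a strain altered in DNA damage repair, after compound exposure.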

[4] = NCI Yeast Anticancer Drug Screen. Data for the mgt1 strain (AID 153); settings: S. cerevisiae mgt1 mutant growth inhibition, hits give high values
Summary of the method: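 mgt1 yeast grown with test compound; read-out is growth inhibition versus vehicle-treated cultures.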

[5] = NCI Yeast Anticancer Drug Screen. Data for the rad50 strain (AID 155);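 further: 0% = growth of vehicle-only cultures of the same strain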; settings: S. cerevisiae rad50 strain growth inhibition, hits give high values
Summary of the method: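 Compounds were tested on a yeast strain with an engineered DNA damage repair alteration; the reported value is growth inhibition normalised to vehicle treatment.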

[6] = NCI Yeast Anticancer Drug Screen. Data for the mec2-1 strain (AID 157); settings: S. cerevisiae mec2-1 strain, hits give high values
Summary of the method: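 Yeast mec2-1 mutant treated with compound. Readout: growth inhibition vs vehicle controls.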

[7] = NCI Yeast Anticancer Drug Screen. Data for the rad14 strain (AID 159);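 further: 0% = growth of vehicle-treated control cultures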; settings: S. cerevisiae rad14 strain growth inhibition, hits give high values
Summary of the method: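 Compound-treated yeast with a defined DNA-repair lesion; growth inhibition normalised to vehicle-treated cultures.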

[8] = NCI Yeast Anticancer Drug Screen. Data for the sgs1 mgt1 strain (AID 161);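 further: 0% = growth of cultures given vehicle only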; settings: S. cerevisiae sgs1 mgt1 strain, hits give high values
Summary of the method: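 Read-out: growth inhibition vs vehicle controls. Cells: mutant yeast strain deficient in DNA damage repair.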

[9] = NCI Yeast Anticancer Drug Screen. Data for the CLN2oe strain (AID 163);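 further: 0% = growth of vehicle-only control cultures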; settings: S. cerevisiae CLN2oe strain, hits give high values
Summary of the method: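 Read-out: yeast growth inhibition, expressed relative to vehicle-only controls. The strain bears an engineered cell-cycle alteration.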

[10] = NCI Yeast Anticancer Drug Screen. Data for the bub3 strain (AID 167); settings: S. cerevisiae bub3 mutant strain, hits give high values
Summary of the method: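 Growth of a checkpoint-deficient yeast mutant is measured after compound exposure. Values represent inhibition relative to vehicle.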

[11] = NCI Yeast Anticancer Drug Screen. Data for the wt2 strain (AID 169);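 further: 0% = growth of vehicle-treated yeast cultures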; settings: S. cerevisiae wt2 strain growth inhibition, hits give high values
Summary of the method: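 Read-out: growth inhibition versus vehicle-treated control cultures after compound exposure of the yeast strain.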

[12] = NCI Yeast Anticancer Drug Screen. Data for the mlh1 strain (AID 171);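 further: 0% = growth of vehicle-treated control cultures of the same strain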; settings: S. cerevisiae mlh1 strain growth inhibition, hits give high values
Summary of the method: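 Read-out: growth inhibition versus vehicle controls. Strain: engineered yeast with a defined DNA repair or cell cycle defect, compound-treated.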

[13] = NCI Yeast Anticancer Drug Screen. Data for the sgs1 strain (AID 173);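 further: 0% = growth of vehicle-only control cultures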; settings: S. cerevisiae sgs1 mutant, hits give high values
Summary of the method: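 Read-out: yeast growth inhibition relative to vehicle controls, following compound exposure of a strain with a defined DNA repair/cell cycle alteration.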

[14] = NCI Yeast Anticancer Drug Screen. Data for the mlh1 rad18 strain (AID 175); settings: S. cerevisiae mlh1 rad18 strain growth inhibition, hits give high values
Summary of the method: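 Yeast w/ defined DNA-repair lesions; compound exposure; growth vs vehicle controls → % inhibition.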

[15] = NCI Yeast Anticancer Drug Screen. Data for the rad18 strain (AID 177); settings: S. cerevisiae rad18 mutant growth inhibition, hits give high values
Summary of the method: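 Readout: growth inhibition vs vehicle controls. Cells: genetically altered yeast strain, DNA repair defect.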

[16] = at 5.0 µM (retest, dose inferred, filed as 0.5)
[17] = at 50.0 µM (retest, dose inferred, filed as 5.0)

Measured: growth inhibition

CC(=O)CC(c1ccccc1)c1c(O)c2ccccc2oc1=O (stereo not given)
inactive: [1]; at 1.2 µM 5% | [1]; at 3.7 µM -1% | [1]; at 11.0 µM -4% | [1]; at 33.0 µM 16% | [2]; at 1.2 µM -10% | [2]; at 3.7 µM -10% | [2]; at 11.0 µM -12% | [2]; at 33.0 µM 10% | [2]; at 100.0 µM 64% | [3]; at 1.2 µM 15% | [3]; at 3.7 µM 4% | [3]; at 11.0 µM -3% | [3]; at 33.0 µM -4% | [3]; at 100.0 µM -16% | [4]; at 1.2 µM 13% | [4]; at 3.7 µM 4% | [4]; at 11.0 µM 14% | [4]; at 33.0 µM 44% | [5]; at 1.2 µM 6% | [5]; at 3.7 µM 5% | [5]; at 11.0 µM 6% | [5]; at 33.0 µM 20% | [5]; at 50.0 µM 46.8% | [6]; at 1.2 µM -9% | [6]; at 3.7 µM -9% | [6]; [16] 61% | [6]; at 11.0 µM -4% | [6]; at 33.0 µM 12% | [6]; at 50.0 µM 31.5% | [6]; at 100.0 µM 67% | [7]; at 1.2 µM -4% | [7]; at 3.7 µM 0% | [7]; at 11.0 µM -8% | [7]; at 33.0 µM 19% | [7]; at 100.0 µM 68% | [8]; [16] -1% | [8]; at 50.0 µM 55.4% | [9]; at 1.2 µM 17% | [9]; at 3.7 µM 22% | [9]; at 11.0 µM 6% | [9]; at 33.0 µM 39% | [10]; at 1.2 µM 11% | [10]; at 3.7 µM 13% | [10]; [16] 29% | [10]; at 11.0 µM 14% | [10]; at 33.0 µM 45% | [10]; at 50.0 µM 62.1% | [11]; at 1.2 µM -20% | [11]; at 3.7 µM -9% | [11]; at 11.0 µM -13% | [11]; at 33.0 µM 11% | [12]; at 1.2 µM -15% | [12]; at 3.7 µM -3% | [12]; at 11.0 µM 3% | [12]; at 33.0 µM 43% | [13]; at 1.2 µM 11% | [13]; at 3.7 µM 14% | [13]; at 11.0 µM 7% | [13]; at 33.0 µM 42% | [14]; [16] 32% | [14]; at 50.0 µM 44.5% | [15]; at 1.2 µM -12% | [15]; at 3.7 µM 1% | [15]; at 11.0 µM 11% | [15]; at 33.0 µM 27%
active: [1]; at 100.0 µM 75% | [4]; at 100.0 µM 83% | [5]; [16] 70% | [5]; [17] 95% | [5]; at 100.0 µM 76% | [6]; [17] 97% | [8]; [17] 89% | [9]; at 100.0 µM 70% | [10]; [17] 86% | [10]; at 100.0 µM 79% | [11]; at 100.0 µM 77% | [12]; at 100.0 µM 85% | [13]; at 100.0 µM 84% | [14]; [17] 99% | [15]; at 100.0 µM 78%
